Assay results taken from ChEMBL document CHEMBL3988442, “University of Dundee, Small-Polar-MMV Screening Library” (2021).
Hit rate of the full screen: of about 53,000 compounds, about 900 (1.7%) showed an effect of 50% or more. The sample holds strong results, similar compounds and a random draw of the others, so the mix is not that of the screen.

Tested on: Mycobacterium tuberculosis
Test: Cornell - Phenotypic assay to identify agents that inhibit growth of Mycobacterium tuberculosis
Format: functional
Set-up: scale not given: direction of the effect not stated beside the values
Details: 10 mM as filed; unlikely as a test dose

Row | SMILES | Percent Effect
1 | Cl.O=C(c1ccnc(C2CCNCC2)c1)N1CCCC1 | -26.15%
2 | Cc1cccc(NC(=O)C2CC(=O)n3cnnc3S2)c1 (centres undefined) | 107.8%
3 | COc1ccc(C(=O)NS(=O)(=O)c2cc(Cl)sc2Cl)cc1OC(F)F | 76.92%
4 | OC1(CN2CCC(Cc3ncccn3)CC2)CCOCC1 | -20.94%
5 | Cc1noc(-c2ccc(-n3ncc(C(=O)O)c3C)nc2)n1 | 11.73%
6 | Fc1ccccc1-c1nccnc1C1CCCNC1 (centres undefined) | 6.685%
7 | CCCc1nc(N2CCSCC2)c2c(n1)c(C)nn2CC | 16.49%
8 | c1ncc(CN2CC(Cc3nccc4cc[nH]c34)C2)cn1 | 24.55%
9 | O=C(Nc1c(F)cccc1F)N1CC(c2nc(C3CC3)no2)C1 | 10.47%
10 | Cc1ccc(S(=O)(=O)Nc2ccc(-n3cccc3C(=O)O)c(C)c2)cc1 | 24.84%
11 | Cc1cccc(OCc2ccc(C(=O)N3N=CCC3(O)C(F)(F)F)o2)c1 (centres undefined) | 29.06%
12 | CCOc1cccc2c1OCC(C(=O)NS(=O)(=O)c1ccc(Br)s1)=C2 | -17.73%
13 | CN1CCN(c2nc(-c3cnn(C)c3)cs2)CC1 | 19.22%
14 | O=c1oc2ccccc2n1CCN(CC1CCOC1)C1CC1 (centres undefined) | 23.76%
15 | Cn1cc(N2C(=O)CC[C@@H]3[C@H]2CCN3Cc2cccc(C#N)c2)cn1.O=C(O)C(F)(F)F.O=C(O)C(F)(F)F | 14.16%
16 | O=C(C1=CCCC1)N1C[C@@H]2COC[C@]2(COCc2ccncc2)C1 | -20.46%
17 | COc1ccc(C(NCc2ccc(C#N)cc2)C2CC2)cc1.Cl (centres undefined) | -15.68%
18 | O=C(Nc1cccc(OCc2cccc(F)c2)c1)C1COCCO1 (centres undefined) | 108%
19 | Cn1cc(-c2c(C#N)c(N)nc3c2CCc2[nH]ccc2-3)cc1C#N | 1.934%
20 | Cn1cc(NS(=O)(=O)c2ccc(OC(F)(F)F)cc2)ccc1=O | -35.35%
21 | CC1CCCN(C(=O)c2cc(-c3ccco3)cs2)C1 (centres undefined) | 33.45%
22 | c1ccc(CCN2CC(n3cccn3)C2)nc1 | -9.048%

Row | SMILES | Percent Effect
23 | O=C(c1ccncc1)N1CCCC1c1nc(O)cc(-c2ccccn2)n1 (centres undefined) | -36.16%
24 | Cc1nc(CNCC2CN(C)CCO2)cs1 (centres undefined) | 0.5218%
25 | COc1cccc(NC(=O)NCc2cnn(C)c2)c1 | 2.363%
26 | CC1CCCN(c2ncc(-c3ccccc3F)c(-c3nccn3C)n2)C1 (centres undefined) | 50%
27 | O=C(NCCc1coc(-c2ccc(F)cc2)n1)NC1CC1 | 9.97%
28 | Cn1cc(Br)c(C(=O)NCCn2cc(Br)cn2)n1 | 8.473%
29 | Cc1cnc(N2CCOC3(CCCN(C(=O)C(C)C)C3)C2)nc1 (centres undefined) | 8.771%
30 | O=C(c1ccco1)N1CCO[C@@H]2CN(c3ccccc3)CC[C@@H]2C1 | 17.14%
31 | CCCn1cc(Cl)c(C(=O)N2C[C@H]3C[C@H](OC)C[C@H]3C2)n1 | 4.304%
32 | Cc1cc(CNCc2c(C)n(CC(C)C)c3ccccc23)[nH]n1 | 57.75%
33 | COC(=O)[C@H](CCSC)NC(=O)Cc1c(C)nn(-c2ccccc2)c1C | 83.92%
34 | Cc1nc(CN2CCCC(NCc3sccc3C)C2)no1 (centres undefined) | -19.65%
35 | CCOC(=O)c1n[nH]cc1-c1cncn1CCCn1nc(C)cc1C.Cl | 25.38%
36 | Cc1cnc(NS(=O)(=O)c2ccccc2)s1 | 18.01%
37 | COC(=O)[C@@H](NC(=O)c1snnc1-c1ccc(OC)cc1)C(C)C | 58.81%
38 | Cc1cc(NCc2ccccc2)nc2[nH]nc(N)c12 | 99.95%
39 | CCOC(=O)CCC(=O)N1CCC(CSCc2ccco2)CC1 | 59.48%
40 | Cn1cc(-c2csc(N3CCCCCC3)n2)cn1 | 18.17%
41 | CN(Cc1ccc(-n2cccn2)cc1)C(=O)CCC(F)(F)F | -2.335%
42 | Cc1nc2c(Nc3ccc(C#N)cc3)nc(N)nc2n1C | 2.918%
43 | NC(=O)c1cn[nH]c1C1CCCN1C(=O)COc1ccccc1 (centres undefined) | 6.51%
44 | Cc1nnc(NCC2(c3ccccc3)CCC2)c(C#N)c1C | 47.49%

Row | SMILES | Percent Effect
45 | Br.O=C(CN(C1=NCCCCC1)c1ccc(Cl)cc1)c1ccccc1 | 14.11%
46 | CCC(C)(C)n1nnnc1C(c1cccs1)N1CCc2ccccc2C1 (centres undefined) | 77.94%
47 | CCCN(CCn1c(=O)oc2ccccc21)CC1CC1 | 69.63%
48 | CCN(CC)c1nc(Nc2cccc(C(C)O)c2)nc2ccccc12 (centres undefined) | 104.6%
49 | Cc1ccccc1CC(=O)N[C@@H]1CCC[C@@H](N2CCNC(=O)C2)[C@@H]1O | 3.763%
50 | COCCN(Cc1ccco1)Cc1nc(-c2ccccc2)no1 | -9.832%
51 | Cc1cccc(CNC(Cc2ccsc2)c2nc(C)c(C)s2)n1.Cl (centres undefined) | 47.96%
52 | O=C(C1CCOCC1)N1CCC(O)(Cn2ccc3ccncc32)CC1 | -3.808%
53 | O=C1CO[C@H]2CN(Cc3cccc(F)c3F)C[C@@H]2N1C1CCOCC1 | -21.84%
54 | CCc1cnc(N2CC[C@H]3[C@@H]2CCC(=O)N3c2ccccc2)nc1.O=C(O)C(F)(F)F | -28.43%
55 | Fc1cccc(Nc2nc(N3CCCC3)nc3c2CNCC3)c1 | 102.5%
56 | Cc1cc(-c2cc(F)ccc2C(=O)O)nc(C2CCCN(C)C2)n1 (centres undefined) | 0.614%
57 | COc1cccc(CCC2CCCN(C(=O)c3ccccn3)C2)c1 (centres undefined) | 5.867%
58 | CN1CCCc2cc(-c3cncn3CC(=O)NC(C)(C)C)ccc21.Cl | 13.27%
59 | COc1cccc(S(=O)(=O)CCN2CCCN(C(C)=O)CC2)c1 | 16.19%
60 | CCOCCOC(C)C(=O)Nc1nccn1Cc1ccccc1 (centres undefined) | 4.045%
61 | CN(C)Cc1cc(=O)n2c(n1)CN(C(=O)c1ccc[nH]1)CCC2.O=C(O)C(F)(F)F | -35.4%
62 | O=C(CSCCN1CCOCC1)N1CCCCCC1 | -6.957%
63 | NCc1ccccc1Sc1ccc(O)cc1.O=C(O)/C=C\C(=O)O | 11.62%
64 | O=C(NCCS(=O)(=O)N1CCN(c2ncccn2)CC1)C1CC1 | -28.73%
